Test results: PubChem BioAssay (EPA / NIEHS)
The source made the active and inactive calls. How the source made its calls: active means hit-call score of the fitted dose curve at least 0.9, where 1 is the maximum; inactive means score below 0.9.

Experiment: ATG_Oct_MLP_CIS: Attagene CIS-FACTORIAL HepG2 Assay for human Octamer-Binding Transcription Factor (Oct) (AID 2282993)
Conditions: HepG2 Attagene cis-factorial Oct reporter, mRNA; actives raise or lower the signal
Procedure: ATG_CIS is a cell-based, multiplexed-readout assay that uses HepG2, a human liver cell line, with measurements taken at 24 hours after chemical dosing in a 24-well plate.ATG_Oct_MLP_CIS is one of 52 assay component(s) measured or calculated from the ATG_CIS assay. It is designed to make measurements of mRNA induction, a form of inducible reporter, as detected with fluorescence intensity signals by Reverse transcription polymerase chain reaction (RT-PCR) and Capillary electrophoresis technology.Data from the assay component ATG_Oct_MLP_CIS was analyzed into 1 assay endpoint. This assay endpoint, ATG_Oct_MLP_CIS, was analyzed with bidirectional fitting relative to DMSO as the negative control and baseline of activity. Using a type of inducible reporter, measures of mRNA for gain or loss-of-signal activity can be used to understand the reporter gene at the transcription factor-level as they relate to the gene POU2F1. Furthermore, this assay endpoint can be referred to as a primary readout, because this assay has produced multiple assay endpoints where this one serves a reporter gene function. To generalize the intended target to other relatable targets, this assay endpoint is annotated to the dna binding intended target family, where the subfamily is POU domain protein.
Human liver HepG2 cells are transiently transfected with multiple reporter transcription units (MRTUs) in 6-well plates using FuGene 6 reagent (Roche; 3 ml FuGene/1 mg DNA). The MRTU constructs are regulated by a cis-regulating element (promoter). […] A major difference between the CIS and TRANS system is that in CIS activities of endogenous TFs are measured, whereas the TRANS assay evaluates changes in activities of exogenous, chimeric NR-Gal4 proteins. […] At the end of 24 hour incubation, total RNA was isolated using TriZol reagent (Invitrogen). The isolated RNA is then reverse-transcribed using oligo(dT) primer and Mo-MLV reverse transcriptase (Invitrogen) with DNAse I (Ambion) treatment for 30 min. The one-tenth of the produced cDNA was amplified by PCR using Taq DNA polymerase (Invitrogen) and two reporter sequence-specific primers. The PCR products were fluorescently labeled by primer extension with 6-arboxyfluorescein (6-FAM) 5'-labeled reporter sequence-specific primer (2 min at 95 C, 20 s at 68 C and 10 min at 72 C) and these products were digested with 5U of HpaI (New England Biolabs) for 2h at 37 C. The fragments were purified using Qiaquick PCR columns (Qiagen), analyzed on an ABI 3130xL genetic analyzer (Applied Biosystems) with peak positions identified by using a set of X-rhodamine (ROX)-labeled MapMarker1000 molecular weight standards (BioVentures). The raw capillary electrophoresis data was processed using Attagraph software (Attagene).

Compound	outcome	AC50
Nc1ccc(-c2ccc(N)c(N)c2)cc1N	inactive	
CC(=O)C=Cc1ccccc1		100 µM (active)
Oc1ccc(C2(c3ccc(O)cc3)c3ccccc3-c3ccccc32)cc1		9.82 µM (active)
O=[N+]([O-])O.O=[N+]([O-])O.[Cd]		1.16 µM (active)
CCC(=O)c1ccc(Cl)cc1	inactive	
CN1C(=O)CCS(=O)(=O)C1c1ccc(Cl)cc1 (stereo not given)	inactive	
CC(O)CN(CC(C)O)CC(C)O (stereo not given)	inactive	
CCCCCCC1CCOC1=O (stereo not given)	inactive	
C[N+](C)=CCl	inactive	
[CH3][Sn]([Cl])([Cl])[Cl]	inactive	
NNc1ccccc1	inactive	
CC(C)CCCCCCCOP(=O)(Oc1ccccc1)Oc1ccccc1	inactive	
C=CC(=O)OCC(CC)CCCC (stereo not given)	inactive	
CC(C)[C@@H](C(=O)O[C@@H](C#N)c1cccc(Oc2ccccc2)c1)c1ccc(Cl)cc1	inactive	
O=C1C=CC(=O)C=C1	inactive	
[Cl-].[Cl-].[Cl-].[Yb+3]	inactive	
CCC(Br)(CC)C(=O)NC(N)=O	inactive	
CC1OC(C)OC(C)O1 (stereo not given)	inactive	
CCc1cccc(C)c1N(C(=O)CCl)[C@@H](C)COC	inactive	
BrCBr	inactive	

Compound	outcome	AC50
CC(Cc1ccc(C(C)(C)C)cc1)CN1C[C@@H](C)O[C@@H](C)C1 (stereo not given in full)	inactive	
N#Cc1cc(I)c(O)c(I)c1		39.3 µM (active)
O=C(O)CCCc1ccc(N(CCCl)CCCl)cc1	inactive	
COc1cc(OC)nc(Oc2cccc(Oc3nc(OC)cc(OC)n3)c2C(=O)O)n1	inactive	
O=C1Nc2ccc(Cl)cc2C(c2ccccc2)=NC1O (stereo not given)	inactive	
N#CC(c1ccccc1)c1ccccc1	inactive	
Nc1ccccc1	inactive	
Clc1ccc(-c2ccccc2)cc1	inactive	
CC(C)(c1cc(Cl)c(O)c(Cl)c1)c1cc(Cl)c(O)c(Cl)c1	inactive	
Oc1ccc(Cl)cc1	inactive	
ClCCCCCCCl	inactive	
CCCOC(=O)c1ccccc1C(=O)OCCC	inactive	
CCNCC	inactive	
[N-]=[N+]=CC(=O)OC[C@H](N)C(=O)O	inactive	
CN(C)CCC#N	inactive	
O=C(O)COc1ccccc1	inactive	
[CH3][Sn]([CH3])([Cl])[Cl]	inactive	
CC(C)C#N	inactive	
Nc1ccccc1C(=O)Oc1ccc2ccccc2c1		54.7 µM (active)
COc1ncc(F)c2nc(S(=O)(=O)Nc3c(F)cccc3F)nn12	inactive	
